ASM inhibitor: Inhibitors of Secretory Acid Sphingomyelinase (S-ASM): qHTS. Sphingomyelin phosphodiesterase (Homo sapiens), P17405. placental ASM, HMU-PC fluorogenic substrate, 60 min. Potency, µM (series often up to 57.5 µM), without a hit: at the highest dose activity change, negative = inhibition, hits mostly inhibitors. actives 0.006% (n = 340,000). AID 504937, 2011; note: potency is the fitted concentration of half-maximal effect
Target sequence (P17405 47-631 limits assumed): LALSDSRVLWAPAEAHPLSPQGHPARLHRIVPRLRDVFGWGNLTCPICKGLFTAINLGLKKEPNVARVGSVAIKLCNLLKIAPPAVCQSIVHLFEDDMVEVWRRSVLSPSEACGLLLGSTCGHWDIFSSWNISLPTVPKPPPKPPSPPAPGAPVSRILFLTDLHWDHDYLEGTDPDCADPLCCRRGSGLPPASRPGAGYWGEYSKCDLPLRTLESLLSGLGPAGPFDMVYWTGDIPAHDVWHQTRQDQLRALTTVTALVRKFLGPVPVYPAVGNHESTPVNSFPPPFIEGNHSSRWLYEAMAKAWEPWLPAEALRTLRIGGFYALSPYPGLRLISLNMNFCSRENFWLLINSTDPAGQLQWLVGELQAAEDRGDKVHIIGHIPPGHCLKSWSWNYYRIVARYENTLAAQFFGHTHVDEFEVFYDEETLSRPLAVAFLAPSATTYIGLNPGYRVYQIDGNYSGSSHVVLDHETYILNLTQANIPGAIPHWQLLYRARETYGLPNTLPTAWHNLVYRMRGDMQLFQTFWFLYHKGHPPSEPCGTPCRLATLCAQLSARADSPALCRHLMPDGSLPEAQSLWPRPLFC
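Fluorogenic HMU-PC substrate (9 uM final) is turned over by placental ASM in 60 min at 37 C after a 10 min compound preincubation. Reaction ended by alkaline stop (pH 10), with fluorescence read at 386/447 nm.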
IL1B secr inh: qHTS for Inhibitors of Inflammasome Signaling: IL-1-beta AlphaLISA Primary Screen; THP-1 LPS/ATP IL-1B secretion, AlphaLISA, 16 h; stronger effect = lower value; activity change, % at 57.5 µM; actives 4.7% (n = 360,000); in the data active = activity change below about -50%; inconclusive = mostly about -30% to -49%; note: % is set by controls: 0 for no effect and ±100 for the full control effect
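Secreted IL-1B measured by AlphaLISA bead assay after 16 h compound exposure of THP-1 cells; compounds (final up to 57.5 uM) added 1 h before LPS (250 ng/mL) and ATP (1.25 mM) stimulation; lower signal means less secretion.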
TDP1 cell CPT: qHTS for Inhibitors of human tyrosyl-DNA phosphodiesterase 1 (TDP1): qHTS in cells in presence of CPT; AID 686979, 2013; chicken DT40 Tdp1-/-;hTDP1 cells + 20 nM CPT, ATP luminescence, 48 h; Potency, µM (series often up to 46.2 µM), inactives show at the top dose activity change, negative = growth inhibition, usual class: inhibitors; actives 12% (n = 420,000); note: potency is the fitted concentration of half-maximal effect; % is set by controls: 0 for no effect and ±100 for the full control effect; nearly all actives have a fitted effect of over 55% in size
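Cell growth measured by CellTiter-Glo luminescence after a minimum 48 h, 37 C compound exposure with 20 nM CPT in Tdp1-knockout DT40 cells stably expressing hTDP1, seeded 400/well; qHTS titration format.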
HepG2 viability: qHTS for Inhibitors of TGF-b: Cytotox Counterscreen; HepG2 CAGA-GFP viability, ATP luminescence, 18 h; Potency, µM (titrated, usually from 46.1 µM), for the others: at the highest dose activity change, negative = cytotoxicity, hits mostly cytotoxic; actives 0.76% (n = 410,000); AID 588856, 2011; note: potency is the fitted concentration of half-maximal effect
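HepG2 CAGA-GFP cells (1000/well, DMEM with 1% FBS) received compound, then TGF-beta at 500 pg/mL final, and were incubated 18 hours at 37 degrees C. Viability was read by CellTiter-Glo luminescence. Media-only wells were set as complete cell-killing and DMSO as no toxicity.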
TGFb inhibitor: qHTS for Inhibitors of TGF-b; Potency, µM (series often up to 46.1 µM), without a hit: at the top dose activity, negative = inhibition, hits mostly inhibitors; actives 1.2% (n = 410,000); AID 588855, 2011; HepG2 CAGA-GFP TGF-b/SMAD3 reporter, GFP fluorescence, 18 h; TGF-beta stimulated, 500 pg/mL final; note: potency is the fitted concentration of half-maximal effect; % is set by controls: 0 for no effect and ±100 for the full control effect; nearly all actives have a fitted effect of over 65% in size
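Per well, imaged GFP fluorescence of HEPG2 CAGA-GFP cells gives the signal; cells get compound, then TGF-beta (500 pg/mL final), 18 h at 37 degrees C; %Activity versus -TGF-beta and +DMSO controls.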
TDP1 cell noCPT: qHTS for Inhibitors of human tyrosyl-DNA phosphodiesterase 1 (TDP1): qHTS in cells in absence of CPT | DT40 Tdp1-/- hTDP1 cells, no CPT, ATP luminescence, 48 h | Potency, µM (series often up to 46.2 µM), for the others: top-dose activity change, negative = growth inhibition, most hits filed as inhibitors | actives 15% (n = 420,000); note: potency is the fitted concentration of half-maximal effect; % is set by controls: 0 for no effect and ±100 for the full control effect; nearly all actives have a fitted effect of over 55% in size
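No-CPT arm: Tdp1-/-;hTDP1 DT40 cells (400/well) plus compounds, incubated ≥48 hr at 37 °C. Readout CellTiter-Glo luminescence.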
Starred values were filed as active, the others as inactive; i = inactive; ? = inconclusive; nt = not tested or not shown. Most compounds without a hit are left out; they make up all but 19% or so of the library. Unless noted, calls come from the whole dose curve; as a rule, active = well fitted curve in the direction sought with a large enough effect; inconclusive = small, poorly fitted or top-dose-only effect, or another doubt; inactive = no such curve, though single readings can be large; an effect the other way counts as inactive or inconclusive.

SMILES	ASM inhibitor	IL1B secr inh	TDP1 cell CPT	HepG2 viability	TGFb inhibitor	TDP1 cell noCPT
CCOC(=O)OC(C)OC(=O)C1N2C(=O)C(NC(=O)C(N)c3ccccc3)C2SC1(C)C (stereo not drawn)	nt	nt	-20.3%	nt	nt	0.9%
COC(=O)c1ccc(C2=NOC(C)(c3nnc(Cc4ccccc4)o3)C2)cc1 (stereo not drawn)	-1.2%	34.8	-16.7%	-11.5%	-6.2%	-15.9%
O=c1c2sc3ccccc3c2n(Cc2ccc(F)cc2Cl)c(=O)n1Cc1ccccc1	nt	nt	?	-6.9%	-1.1%	?
O=C(CCNC(=O)c1ccco1)Nc1ccc(Cl)c(C(F)(F)F)c1	-1.8%	-14.0	12.9%	28.9%	0.0%	-2.7%
COCCNC(=O)Cn1cc(S(=O)(=O)Cc2ccccc2Cl)c2ccccc21	nt	nt	-22.5%	-0.6%	-10.2%	-11.6%
Cc1cc(C)cc(NC(=O)CN2C(=O)COc3ccc(S(=O)(=O)Nc4ccccc4)cc32)c1	nt	nt	-24.1%	-32.5%	?	-19.3%
NCCOc1ccccc1Cc1ccccc1	-0.3%	-62.2*	?	-18.5%	9.0%	?
COc1ccc(C2=C(N)c3ccccc3C2=O)cc1	-5.9%	-8.2	?	-37.2%	-0.7%	?
COC(=O)[C@@H]1CCCN1C(=O)c1c(OC)cc(=O)n2c1CCN(Cc1ccc(C)o1)CC2	nt	nt	4.5%	nt	nt	-13.5%
COc1ccc(NC(c2nnc(-c3ccccc3)o2)c2ccccc2F)cc1Cl (stereo not drawn)	nt	nt	-29.6%	-2.7%	-16.6%	-40.9%
Cc1ccc(N2C(=O)CS(=O)(=O)C23C(=O)N(C)c2ccccc23)cc1F (stereo not drawn)	nt	nt	-9.3%	2.7%	49.6%	4.1%
Cn1c(=O)c2c(nc(CN3CCc4ccccc4C3)n2Cc2ccccc2F)n(C)c1=O	-0.7%	-62.6*	8.2µM*	-19.3%	7.9%	6.51µM*
O=C(NCCc1c[nH]c2ccc(Cl)cc12)c1cccnc1	2.1%	-1.4	?	-25.5%	-17.6%	20.6µM*
Cc1cc(C2=NNC(=NC3CC3)SC2)c(C)n1Cc1ccco1	-3.6%	5.6	16.4µM*	-40.8%	?	8.2µM*
CC(C)(C)Nc1nc(Oc2ccc(=O)[nH]n2)nc(N2CCOCC2)n1	-4.3%	14.7	-0.7%	7.0%	-18.2%	-15.8%
CCCCN(CCCC)Cc1cc(=O)oc2ccc3ccccc3c12	nt	14.7	?	-48.9%	?	16.4µM*
O=C(Nc1ccc(F)cc1F)Nc1csc2ccccc12	-11.7%	-92.3*	?	-39.8%	?	23.1µM*
COc1cccc2sc(N(CCCN(C)C)C(=O)COc3ccc(Cl)cc3)nc12	-9.0%	-27.4	?	-42.7%	?	?
CN(CC(O)COc1ccc(OCC(O)CN(C)C2CCCCC2)cc1)C1CCCCC1 (stereo not drawn)	-6.8%	0.0	?	1.6%	5.1%	?
Cc1cc(C(=O)CSc2nnc(-c3cccc(F)c3)n2N)c(C)n1Cc1ccc2c(c1)OCO2	-4.7%	?	14.6µM*	-49.1%	0.0%	23.1µM*
CC1CC(C)(C)CC2(C1)NC(=O)N(CC(=O)NCCc1c[nH]c3ccccc13)C2=O (stereo not drawn)	-2.6%	14.3	10.1%	4.4%	-29.1%	11.0%
COc1ccc2cc(C(=O)C3CCCN(C(=O)Cc4c(C)noc4C)C3)ccc2c1 (stereo not drawn)	-2.9%	3.1	23.1µM*	-21.6%	-16.7%	20.6µM*
CC1(C)C(C=C(Cl)Cl)C1C(=O)N1CCN(Cc2ccccc2)CC1 (stereo not drawn)	3.0%	-51.0*	-3.3%	6.1%	6.5%	?
Cc1ccc(-c2csc3ncn(CC(=O)O)c(=O)c23)cc1C	4.5%	32.0	0.4%	-8.5%	-16.7%	30.7%
CCOc1cc(/C=N/NC(N)=S)cc(Br)c1OCc1ccccc1C	?	68.4	5.8µM*	-51.9%	-23.0%	16.4µM*
SMILES	ASM inhibitor	IL1B secr inh	TDP1 cell CPT	HepG2 viability	TGFb inhibitor	TDP1 cell noCPT
O=c1cc(-c2cccnc2)oc2c1ccc1ccccc12	11.3%	nt	?	-19.2%	?	23.1µM*
CCC[N+](CC#Cc1ccccc1)(CCC)CC(=O)c1ccc(Cl)cc1	-0.7%	-71.4*	?	-26.0%	-25.4%	25.9µM*
COc1ccc(/C=C(/NC(=O)c2ccccc2)c2nc3ccc(Cl)cc3[nH]2)cc1OC	9.3%	-7.9	-95.3%	2.0%	0.0%	20.6µM*
Cc1c(Cl)ccc2sc(N3CCN(C(=O)C(C)C)CC3)nc12	nt	nt	11.6µM*	-32.8%	?	6.51µM*
O=C(NN=Cc1ccccc1O)C1CC1	i	-0.5	5.8µM*	1.8%	0.0%	10.3µM*
CC1(C)Cc2ccccc2-c2nc(NCCO)n(-c3ccccc3)c(=O)c21	35.9%	-16.1	18.4µM*	3.7%	6.6%	18.4µM*
CCc1nc(NCCO)c(C#N)c2c1CSC(C)(C)C2	44.4%	16.7	?	1.0%	15.4%	?
O=C(Cn1cc(C(=O)C(F)(F)F)c2ccccc21)Nc1ccccc1F	-0.1%	20.6	8.2%	11.2µM*	8.5%	3.4%
CC(C)CN(C(=O)/C=C/c1nc2ccccc2s1)C1CCS(=O)(=O)C1 (stereo not drawn)	-1.3%	-15.8	?	-0.1%	7.1%	-28.6%
CC(=O)n1c(-c2ccccc2)c(CO)c2ccccc21	1.6%	26.3	?	1.3%	-0.8%	?
CCOc1cc(/C=N/NC(=O)c2nnn(-c3nonc3N)c2C)ccc1OCc1cccc(F)c1	0.1%	-8.3	-13.7%	-10.9%	-9.1%	-13.4%
OCC1(Cc2cccc(Cl)c2)CCCN(Cc2cnn(-c3ccccc3)c2)C1 (stereo not drawn)	0.0%	-18.7	?	-57.1%	?	13µM*
COc1ccc(OC)c(S(=O)(=O)Nc2ccc(-c3ccc4nnc(C)n4n3)cc2)c1	-2.5%	36.0	8.2µM*	-19.3%	-9.1%	8.2µM*
CN(C)c1ccc(/C=C2\C=Cc3ccccc32)cc1Cl	nt	nt	?	-4.3%	4.7%	?
CCOc1cccc(C2C(C(=O)c3ccc(C)o3)=C(O)C(=O)N2CCCn2ccnc2)c1 (stereo not drawn)	1.6%	13.4	5.4%	-0.5%	12.2%	-16.8%

Compound activity deposited in PubChem by National Center for Advancing Translational Sciences (NCATS).
